Test results from PMC5540273 (PLoS ONE, 2017).

Columns and labels:
Conditions in all cases: concentration: 1 μM, replicates: in singlicate; n = 1
EPHB6 = tested on: EPHB6
ERBB2 = tested on: ERBB2
ERBB3 = tested on: ERBB3
ERBB4 = tested on: ERBB4
ERK1 = tested on: T1, ERK1
T1 construct: gene MAPK3

ERK2 = tested on: T2, ERK2
T2 construct: gene MAPK1

ERK3 = tested on: T3, ERK3
T3 construct: gene MAPK6

ERK4 = tested on: T4, ERK4
T4 construct: gene MAPK4

ERK5 = tested on: T5, ERK5
T5 construct: gene MAPK7

ERK8 = tested on: T6, ERK8
T6 construct: gene MAPK15

ERN1 = tested on: ERN1
FAK = tested on: T7, FAK
T7 construct: gene PTK2

FER = tested on: FER
FES = tested on: FES
FGFR1 = tested on: FGFR1
FGFR2 = tested on: FGFR2
FGFR3 = tested on: FGFR3
FGFR4 = tested on: FGFR4
FGR = tested on: FGR
FLT1 = tested on: FLT1
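Note: KINOMEscan kinase panel screen.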

| SMILES | %Inh (EPHB6) [%] | %Inh (ERBB2) [%] | %Inh (ERBB3) [%] | %Inh (ERBB4) [%] | %Inh (ERK1) [%] | %Inh (ERK2) [%] | %Inh (ERK3) [%] | %Inh (ERK4) [%] | %Inh (ERK5) [%] | %Inh (ERK8) [%] | %Inh (ERN1) [%] | %Inh (FAK) [%] | %Inh (FER) [%] | %Inh (FES) [%] | %Inh (FGFR1) [%] | %Inh (FGFR2) [%] | %Inh (FGFR3) [%] | %Inh (FGFR4) [%] | %Inh (FGR) [%] | %Inh (FLT1) [%] |
| --- | --- | --- | --- | --- | --- | --- | --- | --- | --- | --- | --- | --- | --- | --- | --- | --- | --- | --- | --- | --- |
| Cc1cccc(Cn2ccn3c(=O)cc(N4CCOCC4)nc23)c1 [GSK2297542] | 24 | 1 | 0 | 27 | 20 | 5 | 27 | 32 | 0 | 0 | 16 | 0 | 30 | 10 | 0 | 16 | 16 | 10 | 32 | 20 |
| CCc1ccnc(/C=C/c2n[nH]c3cc(Sc4ccccc4C(=O)NC)ccc23)c1 | 35 | 2 | 0 | 21 | 0 | 5 | 0 | 9 | 0 | 0 | 0 | 14 | 0 | 0 | 84 | 87 | 83 | 11 | 86 | 100 |
| COc1ccc(Nc2ncc(C#N)c(Nc3ccccc3C(N)=O)n2)cc1N1CCN(C)CC1.Cl [GSK1558669] | 98.3 | 80 | 96.6 | 88 | 7 | 0 | 100 | 100 | 99.9 | 98.9 | 92 | 100 | 99.5 | 99.3 | 100 | 99.8 | 99.9 | 85 | 96.5 | 100 |
| Fc1ccc(-c2ncn(CCCN3CCOCC3)c2-c2ccccn2)cc1 [SB-211742] | 0 | 10 | 52 | 6 | 0 | 5 | 0 | 0 | 19 | 0 | 0 | 29 | 0 | 10 | 0 | 0 | 0 | 0 | 27 | 23 |
| Cn1cc(-c2ccc3c(c2)CCN3C(=O)Cc2ccccc2Cl)c2c(N)ncnc21 [GSK2608885] | 98.3 | 97.2 | 86 | 98.9 | 0 | 0 | 0 | 23 | 47 | 0 | 37 | 42 | 64 | 22 | 59 | 82 | 43 | 15 | 99 | 98.8 |
| Cn1ccc2ncnc(Oc3ccc(NC(=O)Nc4ccncc4)c(Cl)c3)c21 | 0 | 15 | 0 | 0 | 0 | 0 | 5 | 0 | 0 | 1 | 0 | 0 | 0 | 0 | 0 | 0 | 0 | 0 | 5 | 0 |
| Cc1cccc(-c2nc(-c3ccc(S(C)(=O)=O)cc3)sc2-c2ccncc2)c1 | 46 | 4 | 9 | 0 | 6 | 29 | 6 | 0 | 2 | 0 | 0 | 4 | 14 | 37 | 26 | 1 | 0 | 0 | 45 | 0 |
| CCn1cnc2c(N)ncnc21 [GW345098] | 25 | 0 | 10 | 0 | 2 | 19 | 0 | 0 | 2 | 5 | 25 | 7 | 0 | 14 | 0 | 7 | 0 | 0 | 12 | 9 |
| C[C@@H](Oc1cc(-n2cnc3ccc(NC(=O)NC(C)(C)C)cc32)sc1C(N)=O)c1ccccc1Cl [GSK346294] | 21 | 15 | 22 | 0 | 0 | 0 | 7 | 19 | 0 | 0 | 13 | 0 | 43 | 0 | 13 | 0 | 30 | 14 | 8 | 46 |
